# In all, about 5,500 compounds went through this assay and about 2,000 (36%) were called active. Another 18% or so got no clear call; they are omitted. Some of the results follow. Values without a mark were called inactive. Cut-off read from the data, not from the text of the source: active = normalized growth mostly below about 0.91 (no sharp cut-off); inconclusive = no clear call, values can overlap the other calls; inactive = mostly above about 0.92.
# Assay: chemical genetic growth profiling, strain panel (AID 1159580);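 note: tested at 20 µM; growth read once vehicle control cultures reached saturation at 30 °C; 1 = growth at the plate median or of vehicle wells; lower values mean less growth of the strain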
# Details: S. cerevisiae deletion strains, growth OD
smiles,measurement,setting,value
CC(=O)NC1C(O)OC(COS(=O)(=O)O)C(OC2OC(C(=O)O)C(OC3OC(CO)C(OC4OC(C(=O)O)C(O)C(O)C4OS(=O)(=O)O)C(OS(=O)(=O)O)C3NS(=O)(=O)O)C(O)C2OS(=O)(=O)O)C1O (stereo not drawn),normalized growth,"locus YAL021C, strain ccr4, active compounds read low",0.991
same,normalized growth,"locus YAL026C, strain drs2, active compounds read low",0.974
same,normalized growth,"locus YAL030W, strain snc1, active compounds read low",0.988
same,normalized growth,"locus YBL061C, strain skt5, active compounds read low",0.964
same,normalized growth,"locus YBR009C, strain hhf1, active compounds read low",0.989
same,normalized growth,"locus YBR023C, strain chs3, active compounds read low",0.971
same,normalized growth,"locus YBR171W, strain sec66, active compounds read low",0.957
same,normalized growth,"locus YBR231C, strain swc5, active compounds read low",0.991
same,normalized growth,"locus YBR279W, strain paf1, active compounds read low",0.981
same,normalized growth,"locus YCL011C, strain gbp2, active compounds read low",0.976
same,normalized growth,"locus YCL016C, strain dcc1, active compounds read low",0.971
same,normalized growth,"locus YCL061C, strain MRC1, active compounds read low",0.978
same,normalized growth,"locus YCL069W, strain vba3, active compounds read low",0.976
same,normalized growth,"locus YCR088W, strain abp1, active compounds read low",0.974
same,normalized growth,"locus YDL005C, strain med2, active compounds read low",0.978
same,normalized growth,"locus YDL040C, strain nat1, active compounds read low",0.973
same,normalized growth,"locus YDR001C, strain nth1, active compounds read low",0.976
same,normalized growth,"locus YDR069C, strain doa4, active compounds read low",0.978
same,normalized growth,"locus YDR137W, strain rgp1, active compounds read low",0.92
same,normalized growth,"locus YDR159W, strain sac3, active compounds read low",0.992
same,normalized growth,"locus YDR195W, strain ref2",0.965
same,normalized growth,"locus YDR297W, strain sur2, active compounds read low",0.981
same,normalized growth,"locus YDR334W, strain swr1, active compounds read low",0.96
same,normalized growth,"locus YDR335W, strain msn5, active compounds read low",0.978
same,normalized growth,"locus YDR392W, strain spt3, active compounds read low",0.979
same,normalized growth,"locus YEL003W, strain gim4, active compounds read low",0.978
same,normalized growth,"locus YEL037C, strain rad23, active compounds read low",0.978
same,normalized growth,"locus YEL061C, strain CIN8 (second series), active compounds read low",0.976
same,normalized growth,"locus YER015W, strain faa2, active compounds read low",0.986
same,normalized growth,"locus YER016W, strain bim1, active compounds read low",0.982
same,normalized growth,"locus YER111C, strain swi4, active compounds read low",0.968
same,normalized growth,"locus YER155C, strain BEM2 (second series), active compounds read low",0.975
same,normalized growth,"locus YFR010W, strain ubp6, active compounds read low",0.968
same,normalized growth,"locus YGL167C, strain pmr1, active compounds read low",0.97
same,normalized growth,"locus YGL173C, strain kem1, active compounds read low",0.966
same,normalized growth,"locus YGL227W, strain vid30, active compounds read low",0.975
same,normalized growth,"locus YGL240W, strain doc1, active compounds read low",0.996
same,normalized growth,"locus YGL253W, strain hxk2, active compounds read low",0.994
same,normalized growth,"locus YHR013C, strain ard1, active compounds read low",0.947
same,normalized growth,"locus YHR027C, strain rpn1, active compounds read low",0.979
same,normalized growth,"locus YHR142W, strain chs7, active compounds read low",0.957
same,normalized growth,"locus YJL092W, strain hpr5, active compounds read low",0.976
same,normalized growth,"locus YJL095W, strain BCK1 (second series), active compounds read low",0.979
same,normalized growth,"locus YJL115W, strain asf1, active compounds read low",0.967
same,normalized growth,"locus YJL129C, strain trk1, active compounds read low",0.986
same,normalized growth,"locus YJL154C, strain vps35, active compounds read low",0.974
same,normalized growth,"locus YJL164C, strain tpk1, active compounds read low",0.979
same,normalized growth,"locus YJL166W, strain qcr8, active compounds read low",0.982
same,normalized growth,"locus YJL187C, strain SWE1, active compounds read low",0.978
same,normalized growth,"locus YKL160W, strain elf1, active compounds read low",0.976
same,normalized growth,"locus YKR026C, strain gcn3, active compounds read low",0.978
same,normalized growth,"locus YKR091W, strain srl3, active compounds read low",0.984
same,normalized growth,"locus YLL001W, strain dnm1, active compounds read low",0.975
same,normalized growth,"locus YLL026W, active compounds read low",0.981
same,normalized growth,"locus YLL041C, strain sdh2, active compounds read low",0.982
same,normalized growth,"locus YLR027C, strain aat2, active compounds read low",0.982
same,normalized growth,"locus YLR221C, strain rsa3, active compounds read low",0.969
same,normalized growth,"locus YLR258W, strain gsy2, active compounds read low",0.986
same,normalized growth,"locus YLR262C, strain YPT6 (second series), active compounds read low",0.977
same,normalized growth,"locus YLR320W, strain mms22, active compounds read low",0.977
same,normalized growth,"locus YLR342W, strain FKS1, active compounds read low",0.98
same,normalized growth,"locus YLR357W, strain rsc2, active compounds read low",0.964
same,normalized growth,"locus YLR370C, strain arc18, active compounds read low",0.966
same,normalized growth,"locus YLR384C, strain iki3, active compounds read low",0.963
same,normalized growth,"locus YML120C, strain ndi1, active compounds read low",0.981
same,normalized growth,"locus YMR058W, strain fet3, active compounds read low",0.987
same,normalized growth,"locus YMR125W, strain sto1, active compounds read low",0.981
same,normalized growth,"locus YMR129W, active compounds read low",0.983
same,normalized growth,"locus YMR205C, strain PFK2, active compounds read low",0.982
same,normalized growth,"locus YMR231W, strain pep5, active compounds read low",0.967
same,normalized growth,"locus YNL071W, strain lat1, active compounds read low",0.983
same,normalized growth,"locus YNL209W, strain ssb2, active compounds read low",0.975
same,normalized growth,"locus YNL248C, strain rpa49, active compounds read low",0.98
same,normalized growth,"locus YNL322C, strain KRE1 (second series), active compounds read low",0.989
same,normalized growth,"locus YNR049C, strain mso1, active compounds read low",0.987
same,normalized growth,"locus YOR001W, strain rrp6, active compounds read low",0.97
same,normalized growth,"locus YOR070C, strain gyp1, active compounds read low",0.978
same,normalized growth,"locus YOR080W, strain dia2, active compounds read low",0.969
same,normalized growth,"locus YOR083W, strain WHI5, active compounds read low",0.986
same,normalized growth,"locus YOR106W, strain vam3, active compounds read low",0.984
same,normalized growth,"locus YOR265W, strain rbl2, active compounds read low",0.972
same,normalized growth,"locus YOR270C, strain vph1, active compounds read low",0.952
same,normalized growth,"locus YOR290C, strain snf2, active compounds read low",0.961
same,normalized growth,"locus YPL051W, strain arl3, active compounds read low",0.977
same,normalized growth,"locus YPL078C, strain atp4, active compounds read low",0.97
same,normalized growth,"locus YPL106C, strain sse1, active compounds read low",0.97
same,normalized growth,"locus YPL240C, strain hsp82, active compounds read low",0.982
O=c1onc2n1-c1cc(Br)ccc1OC2,normalized growth,"locus YAL013W, strain DEP1, active compounds read low",0.994
same,normalized growth,"locus YAL040C, strain CLN3, active compounds read low",0.991
same,normalized growth,"locus YCL061C, strain MRC1 (second series), active compounds read low",1.01
same,normalized growth,"locus YDR363W, strain ESC2, active compounds read low",0.995
same,normalized growth,"locus YER002W, strain NOP16, active compounds read low",1
same,normalized growth,"locus YGR078C, strain PAC10, active compounds read low",0.952
same,normalized growth,"locus YJR075W, strain HOC1, active compounds read low",1
same,normalized growth,"locus YMR263W, strain SAP30, active compounds read low",1.01
same,normalized growth,"locus YMR307W, strain GAS1, active compounds read low",0.989
same,normalized growth,"locus YNL153C, strain GIM3, active compounds read low",0.763 (active)
same,normalized growth,"locus YNL175C, strain NOP13, active compounds read low",1
same,normalized growth,"locus YNL197C, strain WHI3, active compounds read low",1.02
same,normalized growth,"locus YNL224C, strain SQS1, active compounds read low",1
same,normalized growth,"locus YNL322C, strain KRE1, active compounds read low",0.998
same,normalized growth,"locus YOR083W, strain WHI5 (second series), active compounds read low",0.882
same,normalized growth,"locus YPL241C, strain CIN2, active compounds read low",1
